In the library only some 1.7% were active in any assay of this set; here they are far more common.
PTPN22 act: increases human PTPN22 phosphatase activity | activation, % at 2 µM | recombinant LYP, DiFMUP fluorescence; 0 = plate median, 100 = signal doubled | 0.11% of 96,000 active;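 active means activation at 2 µM above a set limit, the mean plus 5 SD, cut at about 37% in these data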
Target sequence (Q9Y2R2 whole entry, looked up): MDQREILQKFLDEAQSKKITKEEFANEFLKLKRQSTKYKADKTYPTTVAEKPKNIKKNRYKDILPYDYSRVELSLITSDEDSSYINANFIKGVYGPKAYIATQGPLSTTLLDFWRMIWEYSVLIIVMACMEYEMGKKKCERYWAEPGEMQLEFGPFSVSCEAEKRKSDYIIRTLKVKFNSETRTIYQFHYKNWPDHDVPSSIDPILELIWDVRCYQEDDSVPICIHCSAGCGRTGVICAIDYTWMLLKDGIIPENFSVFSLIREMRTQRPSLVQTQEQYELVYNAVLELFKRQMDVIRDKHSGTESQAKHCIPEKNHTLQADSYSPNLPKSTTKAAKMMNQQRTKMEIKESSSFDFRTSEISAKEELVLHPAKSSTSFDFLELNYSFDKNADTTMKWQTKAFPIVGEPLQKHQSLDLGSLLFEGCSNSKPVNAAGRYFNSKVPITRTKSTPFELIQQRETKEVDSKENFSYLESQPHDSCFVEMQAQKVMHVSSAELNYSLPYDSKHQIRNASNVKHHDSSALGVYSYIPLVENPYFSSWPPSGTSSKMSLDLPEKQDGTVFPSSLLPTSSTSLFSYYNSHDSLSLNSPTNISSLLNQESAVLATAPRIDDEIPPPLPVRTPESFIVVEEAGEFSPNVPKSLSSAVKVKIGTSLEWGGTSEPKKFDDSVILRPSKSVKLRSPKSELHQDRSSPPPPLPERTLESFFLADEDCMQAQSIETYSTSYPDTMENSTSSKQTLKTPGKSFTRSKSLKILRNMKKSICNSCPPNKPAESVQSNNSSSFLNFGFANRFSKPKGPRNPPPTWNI
Measles CPE: protection of cells from measles virus; 1.5% of 140,000 active; protection (pct of control), % at 4 µM; Measles virus-infected cells, CPE protection, absorbance; in the data active means protection mostly above about 24%, no sharp cut-off; inactive means mostly below about 26%
PTPN22 inh 2: inhibitors of human LYP (PTPN22) phosphatase. Q9Y2R2. recombinant LYP catalytic domain, DiFMUP fluorescence. inhibition, % at 2 µM. 0.21% of 96,000 active;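 active means inhibition at 2 µM at or above a set limit, the screen mean plus 3 SD, cut at about 24% in these data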
A number is an active result; 0 = inactive; - = not tested or not shown.

SMILES | PTPN22 act | Measles CPE | PTPN22 inh 2
COc1cc(OC)cc(C(=O)N2CCN(S(C)(=O)=O)CC2)c1 | 0 | 0 | 0
CCC(C)NC(=O)Cn1nc([N+](=O)[O-])c(Cl)c1C (stereo not given) | 0 | 0 | 0
Cc1ccc(S(=O)(=O)Nc2c3ccccc3nc(=O)n2-c2ccccc2)cc1 | 0 | 35.0 | 0
Nc1nc(C(=O)N2CCOCC2)nn1C(=O)c1ccc(Cl)cc1 | - | 0 | -
COc1ccc(C(F)(F)F)cc1NC(=O)c1nc2nc(C)cc(C(F)F)n2n1 | 0 | 0 | 0
Cc1ccc(OCc2nc(-c3ccc(Cl)cc3)n[nH]2)cc1 | 0 | 33 | 0
COc1ccc(NCCNc2ccc(OC)cc2)cc1 | 0 | 0 | 0
CN1C(=O)C2(C(C#N)=C(N)N(c3ccc(Cl)cc3)C3=C2C(=O)CC(C)(C)C3)c2ccccc21 (stereo not given) | 0 | 0 | 0
CCN(CC)S(=O)(=O)c1ccc(Cl)c(C(=O)Oc2cccc(-c3cnc4ccccc4n3)c2)c1 | 0 | 31 | 0
COc1ccc(N2C(=O)[C@@H]3Cc4ccccc4CN3C2=O)cc1 | 0 | 31.5 | 0
Cc1ccccc1NC(=O)CSc1nc(N)c2c3c(sc2n1)CSC(C)(C)C3 | - | 0 | -
CC1(c2ccccc2)NC(=O)N(CC(=O)Nc2cccc(C#N)c2)C1=O (stereo not given) | - | 0 | -
COc1ccccc1NC(=O)CSc1nnc(COc2ccc(Cl)cc2)n1Cc1ccco1 | 0 | 0 | 0
Cn1c(C(=O)NCc2cccs2)cc2oc3ccccc3c21 | - | 47.6 | -
CCC(C)(C)n1nnnc1C(c1cccs1)N1CCc2ccccc21 (stereo not given) | 0 | - | 0
CCCOc1ccc(-c2nnn(CC(=O)c3ccc4c(c3)OCCO4)n2)cc1 | 0 | 0 | 0
COc1cccc(NC(=O)CCC(=O)NCc2ccco2)c1 | 0 | 86 | 0
O=C(CN(Cc1ccco1)C(=O)CNS(=O)(=O)c1ccccc1)NCc1ccccc1 | 0 | 0 | 0
CCNC(=O)c1ccccc1-c1nc(-c2ccccc2Cl)no1 | 0 | 34.7 | 0
Cc1ccc(/C=N/NC(=O)c2ccc(Cn3cc([N+](=O)[O-])cn3)o2)cc1 | - | 0 | -
CCCCS(=O)CC(CS(=O)CCCC)OC(=O)c1ccccc1 (stereo not given) | 0 | 0 | 0
N#Cc1ccc(C(=O)NCC(c2ccco2)N2CCCCC2)cc1 (stereo not given) | 0 | 45.7 | 0
Fc1ccc2[nH]c3c(NCCN4CCOCC4)ncnc3c2c1 | 0 | 0 | 0
C=CCN1CC2CC3(COc4cc(C)cc(C)c4)C=CC2(O3)C1=O (stereo not given) | 0 | 0 | 0
O=C(COc1ncnc2cc([N+](=O)[O-])ccc12)N(CCc1ccccc1)Cc1ccccc1 | - | 0 | -
SMILES | PTPN22 act | Measles CPE | PTPN22 inh 2
Cn1c(CO)c(-c2ccccc2)c2cc([N+](=O)[O-])ccc21 | 0 | 37 | 0
COCCCNC(=O)c1ccc(C(=O)NCCCOC)cc1 | 0 | 0 | 0
COc1cc(/C=C/C(=O)NNc2c(F)c(F)cc(F)c2F)ccc1OC(F)F | 0 | 0 | 0
Cn1c(C(=O)NCc2ccccc2)cc2oc3ccccc3c21 | 0 | 73.2 | 0
C[C@H](CO)NC(=O)[C@H](C)[C@H]1C[C@]1(C)[C@H](NC(=O)OCc1ccccc1)c1ccccc1 | - | 0 | -
CCN1CCN(CC(=O)Nc2nc3ccc(OC)cc3s2)CC1 | 0 | 0 | 0
O=C1CC(=C2c3ccccc3-c3ccccc32)C(=O)N1CCCCN1CCN(c2ccccc2)CC1 | 0 | 0 | 45
COc1ccc(-n2c(C)cc(SC)c(C(C)=O)c2=S)cc1 | 0 | 98 | 0
CC(=O)c1c(C)[nH]c(C(=O)NCc2ccccc2Cl)c1C | 0 | 0 | 0
CCOC(=O)N1CCC(NC(=O)CCCN2C(=O)CSc3ncccc32)CC1 | - | 0 | -
Cc1cccc(-n2c(CNC(=O)c3ccc(S(=O)(=O)N4CCCC4)cc3)n[nH]c2=S)c1 | 0 | 36 | 0
CC1(C)c2ssc(=S)c2-c2ccccc2N1C(=O)CSC1=NCCS1 | 0 | 37.5 | 0
O=C(OCC(=O)N1CCc2ccccc21)c1cccnc1Cl | 0 | 0 | 0
O=C(CN1CCN(C(=O)c2ccco2)CC1)Nc1cc(Cl)ccc1Cl | 0 | 69.1 | 0
COCCN1C(=O)N[C@@H](CCc2ccccc2)C(C(C)=O)=C1C | - | 0 | -
O=S1(=O)N=C(Nc2ccc(S(=O)(=O)N3CCCCC3)cc2)c2ccccc21 | - | 0 | -
CC1=CC(C)(C)Nc2ccc(OC(=O)CCN3C(=O)c4ccccc4C3=O)cc21 | - | 0 | -
CCOC(=O)c1c(C)n(C)c2ccc(OC(=O)c3ccoc3)cc12 | 0 | 39 | 0
CCc1c(C(=O)NCc2ccccc2Cl)[nH]c(C)c1C(C)=O | 0 | 33.6 | 0
CC(=O)N1c2ccccc2N(Cc2ccc(C)cc2C)C(=O)C1(C)C | 0 | 0 | 0

Screens: PubChem, several laboratories
